Source: PubChem BioAssay
Rows were chosen to be rich in hits. Some 6.8% of all compounds tested hit in one or more screens of this group.
T cruzi growth-1 = T. cruzi intracellular proliferation inhibitors, primary screen, cell-based, beta-gal Tulahuen parasites, NIH3T3 host, luminescence; T. cruzi beta-gal in NIH3T3, GalScreen luminescence, 90 h; inhibition, % at 8.34 µM; 77,000 compounds, 5.9% hits; AID 624255, 2012;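 active = mean inhibition above about 93%, with at least 55% of replicates each passing it, limit read from the data, passing the limit was not always enough; inconclusive = only one of those two conditions holds; inactive = neither condition holds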
Pf Dd2 growth = P. falciparum Dd2 growth inhibitors, primary screen, SYBR Green fluorescence, single dose replicates; 72 h; hits give low values; activity change, % at 10 µM; 94,000 compounds, 2.3% hits; AID 1159554, 2015; in the data active = activity change below about -80%; inconclusive = no clear call, values can overlap the other calls
C diff growth = C. difficile growth inhibitors, primary screen, HTS; Clostridium difficile clinical isolate growth, OD600, 24 h; hits give low values; growth activity, negative = inhibition, % at 16 µg/mL (by protocol); 86,000 compounds, 0.25% hits; AID 1259249, 2017;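 active = mean growth activity at or below -80% and every replicate also at or below -80%; inconclusive = mean at or below -80% but some replicate above -80%; inactive = mean growth activity above -80%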;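 also: 0% = DMSO wells and -100% = levofloxacin 16 µg/mL wells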
T cruzi growth-2 = T. cruzi intracellular proliferation inhibitors, confirmation, cell-based, NIH3T3 host, beta-gal parasite, luminescence, cherry-pick; shares compounds with T cruzi growth-1; T. cruzi beta-gal in NIH3T3, GalScreen luminescence, 90 h; inhibition, % at 8.35 µM; 5,600 compounds, 72% hits; AID 651739, 2012;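 active = mean replicate inhibition above about 95% and at least 55% of replicates individually reaching it, limit read from the data; inconclusive = only one of the two criteria is met; inactive = neither criterion is met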
T cruzi growth-3 = inhibitors of intracellular T. cruzi replication, confirmation, NIH3T3 host cells, beta-gal parasites, cherry-pick, set 2 | inhibition, % at 2.09 µM | 5,600 compounds, 21% hits | AID 651740, 2012 | T. cruzi beta-gal in NIH3T3, GalScreen luminescence, 90 h | shares compounds with T cruzi growth-1;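 active = mean inhibition above about 95%, with at least 55% of replicates also reaching it, limit read from the data; inconclusive = meets just one of the two conditions; inactive = meets neither condition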;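 also: plate controls were neutral control median for no effect and positive control median for full effect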
3T3 cytotox = cytotoxicity in mouse NIH/3T3 fibroblasts, confirmation, cytotoxicity control for T. cruzi proliferation inhibitor project, cell-based, cherry-pick, single point; shares compounds with T cruzi growth-1; NIH/3T3 viability, CellTiter-Glo ATP luminescence, 90 h; cytotoxicity (signal decrease), % at 8.35 µM; 5,600 compounds, 14% hits;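 active = mean signal decrease across replicates above about 35% based on untreated-well scatter, with enough replicates individually passing, limit read from the data; inconclusive = no rule stated though some were filed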;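 also: 0% = median of neutral control wells and 100% = median of positive control wells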
NIH3T3 tox 2 = NIH/3T3 fibroblast cytotoxicity, confirmation, cytotoxicity control, cell-based, cherry-pick, single point, set 2 | shares compounds with T cruzi growth-1 | NIH/3T3 viability, CellTiter-Glo ATP luminescence, 90 h | inhibition, % at 24.9 µM | 5,600 compounds, 56% hits | AID 651744, 2012;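 active = mean loss of cell viability signal at or above a set limit, and enough replicates individually reaching it; inconclusive = meets only the mean limit or only the replicate share; inactive = meets neither condition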;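 also: 0% = median of neutral control wells and 100% = median of positive control wells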
* = called active by the depositor; ? = inconclusive; . = not tested or not shown.

SMILES	T cruzi growth-1	Pf Dd2 growth	C diff growth	T cruzi growth-2	T cruzi growth-3	3T3 cytotox	NIH3T3 tox 2
COc1ccc(CN(C)C[C@H]2OCCCC[C@@H](C)Oc3ccc(NC(=O)Nc4ccc(OC)cc4)cc3C(=O)N([C@@H](C)CO)C[C@H]2C)cc1	104*	-57	.	103*	47	11	106*
CN(C)C(=O)c1cccc(-c2ccc([C@H]3[C@H]4CN(C(=O)C5CCC5)CC(=O)N4[C@H]3CO)cc2)c1	.	34	1	.	.	.	.
C/C=C/c1ccc2c(c1)O[C@H](CN(C)Cc1cncnc1)[C@H](C)CN([C@@H](C)CO)S2(=O)=O	.	12	7	.	.	.	.
COc1ccccc1-c1ccc([C@H]2[C@@H](CO)N(C(=O)c3cccc(F)c3)[C@H]2C#N)cc1	73	-13	7	.	.	.	.
CN(C)Cc1cn(CC[C@H]2CC[C@H](NS(=O)(=O)c3ccc(-c4ccccc4)cc3)[C@H](CO)O2)nn1	-405	10	.	.	.	.	.
C[C@H](CO)N1C[C@H](C)[C@@H](CN(C)C(=O)CCCN(C)C)OCCCC[C@H](C)Oc2ccc(NS(=O)(=O)c3ccc(F)cc3)cc2C1=O	.	17	-1	.	.	.	.
C[C@H](CO)N1C[C@H](C)[C@H](CN(C)CC2CC2)OCCCC[C@H](C)Oc2ccc(NC(=O)Nc3ccc(F)cc3)cc2C1=O	85	-76	.	.	.	.	.
CO[C@@H]1CN(C)C(=O)c2ccc(NC(=O)Nc3ccc4c(c3)OCO4)cc2OC[C@@H](C)N(C)C[C@H]1C	5	-62	-3	.	.	.	.
CN(C)CC#Cc1ccc([C@H]2[C@@H](CO)N3CCCCN(C(=O)Nc4cc(F)ccc4F)C[C@H]23)cc1	109*	-40	17	96*	50	21	101*
CCCNC(=O)[C@H]1[C@H](CO)[C@H]2Cn3c(ccc(C4=CCCC4)c3=O)[C@H]2N1C(=O)c1cnccn1	99*	-4	2	33	-7	5	7
O=C(C[C@@H]1C[C@H]2c3cc(NC(=O)NC4CCCC4)ccc3O[C@H]2[C@@H](CO)O1)NC1CCCC1	5	4	.	.	.	.	.
COc1ccc2c3c(n(C)c2c1)[C@@H](CO)N(CC1CC1)CC31CN(C(=O)Nc2ccc(F)cc2F)C1	.	-61	5	.	.	.	.
CC(C)C#Cc1cnc2c(c1)C(=O)N([C@@H](C)CO)C[C@@H](C)[C@H](CN(C)C(=O)C1CCC1)O2	40	.	0	.	.	.	.
CC(C)NC(=O)Nc1ccc2c(c1)C(=O)N([C@@H](C)CO)C[C@@H](C)[C@@H](CN(C)Cc1ccccc1)OCCCC[C@H](C)O2	103*	-41	-8	39	10	14	9
C[C@H]1CN([C@@H](C)CO)C(=O)c2cccc(NC(=O)C3CC3)c2O[C@@H]1CN(C)Cc1ccncc1	8	2	2	.	.	.	.
CC(C)C#Cc1ccc2c(c1)O[C@H](CN(C)Cc1cccnc1)[C@@H](C)CN([C@@H](C)CO)S2(=O)=O	93*	-63	3	108*	102*	42*	106*
C[C@H](CO)N1C[C@H](C)[C@H](CN(C)C(=O)Cc2cccnc2)Oc2ncc(C3=CCCCC3)cc2C1=O	26	1	7	.	.	.	.
O=S(=O)(N[C@H]1CC[C@H](CCn2cc(-c3cccc(F)c3)nn2)O[C@@H]1CO)c1ccc(Cl)cc1	12	4	.	.	.	.	.
C/C=C/c1cnc2c(c1)C(=O)N([C@@H](C)CO)C[C@H](C)[C@@H](CN(C)C(=O)Nc1ccccc1F)O2	0	-12	1	.	.	.	.
COc1ccccc1NC(=O)N[C@@H]1C=C[C@H](CC(=O)N[C@@H](C)c2ccccc2)O[C@@H]1CO	.	15	2	.	.	.	.
COc1ccccc1S(=O)(=O)N1CC[C@@H]2[C@H]1c1cc(-c3cccc(C#N)c3)ccc1N(C)[C@H]2CO	106*	22	11	105*	63	?	33*
C[C@H](CO)N1C[C@H](C)[C@@H](CN(C)C(=O)c2ccc3c(c2)OCO3)Oc2cc(/C=C/c3ccccc3)ccc2S1(=O)=O	119*	-71	-5	104*	52	8	45*
Fc1cccc(CN2C[C@@H]3N[C@H](C2)C3c2ccc(-c3cncnc3)cc2)c1 (stereo partly drawn)	.	-52	-1	.	.	.	.
COc1ccc(NC(=O)N(C)C[C@@H]2Oc3cc(-c4cccc(C(=O)N(C)C)c4)ccc3S(=O)(=O)N([C@H](C)CO)C[C@H]2C)cc1	.	1	.	.	.	.	.
COc1cccc(C#Cc2ccc([C@@H]3[C@@H](CO)N(C(=O)C4CCC4)[C@H]3C#N)cc2)c1	90	-61	-3	.	.	.	.
SMILES	T cruzi growth-1	Pf Dd2 growth	C diff growth	T cruzi growth-2	T cruzi growth-3	3T3 cytotox	NIH3T3 tox 2
CC(C)C#Cc1ccc2c(c1)O[C@@H](CN(C)C(=O)c1ccccc1)[C@@H](C)CN([C@@H](C)CO)S2(=O)=O	80	-72	2	.	.	.	.
OC[C@@H]1[C@H](c2ccc(C3=CCCC3)cc2)[C@H]2CN(Cc3cccnc3)CCCCN12	99	-23	0	.	.	.	.
CC(C)CC#Cc1ccc2c(c1)O[C@H](CN(C)C(=O)Cc1ccccn1)[C@H](C)CN([C@H](C)CO)S2(=O)=O	32	-16	-6	.	.	.	.
CC=Cc1ccc2n(c1=O)C[C@H]1[C@H](CO)[C@@H](C(=O)N3CCc4ccccc4C3)N(C(=O)C3CC3)[C@@H]21 (mixture of isomers)	69	.	11	.	.	.	.
C[C@H](CO)N1C[C@H](C)[C@@H](CN(C)Cc2ccc(C(=O)Nc3ccccc3N)cc2)Oc2c(NS(=O)(=O)c3ccccc3)cccc2C1=O	.	-37	9	.	.	.	.
C[C@H]1CN([C@@H](C)CO)C(=O)c2cc(NC(=O)Cn3cnnn3)ccc2O[C@H]1CN(C)S(=O)(=O)c1cn(C)cn1	-5	18	.	.	.	.	.
O=C(C[C@@H]1CC[C@H]2[C@@H](COC[C@@H](O)CN2S(=O)(=O)c2ccccc2)O1)Nc1ccccc1	-14	2	4	.	.	.	.
C[C@H](CO)N1C[C@H](C)[C@@H](CN(C)Cc2ccc(-c3ccccc3)cc2)Oc2c(NC(=O)c3nc4ccccc4s3)cccc2C1=O	?	-51	7	105*	87	15	12
CN(C)CC(=O)N1[C@@H](C#N)[C@@H](c2ccc(C#CC3CCCCC3)cc2)[C@@H]1CO	42	14	7	.	.	.	.
